The entries come from a sample that favours hits as a whole.
RE007 growth inh – less growth of the S. pombe RE007 Vpr strain; Potency, µM (titrated, usually from 92.2 µM), without a hit: at the top dose activity change, negative = less growth, most hits filed as inhibitors; S. pombe RE007 Vpr strain, BacTiter-Glo ATP luminescence, 24 h; hit rate 0.21% among 360,000; active = well fitted falling curve with a large enough effect; inconclusive = small, poorly fitted or top-dose-only effect; inactive = no such curve, though single readings can be large or run the other way; also: potency is read from the fitted curve at half-maximal effect; % is scaled to controls: 0 for no effect and ±100 for the full control effect; nearly all actives have a fitted effect of over 50% in size
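Fission yeast strain RE007, carrying one chromosomally integrated HIV-1 vpr copy, was seeded at OD 0.01 in PMG+AL medium with 23 nL pinned compound. After 24 h at 30 °C and 99% humidity, viability was read by BacTiter-Glo luminescence.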
Shiga toxin inh – inhibitors of Shiga toxin in Vero cells; AID 2315; inhibition, % at 38.7 µM; hit rate 9.2% among 290,000; Vero cells, Shiga toxin protein synthesis inhibition reporter; in the data active = inhibition mostly above about 28%, no sharp cut-off; inactive = mostly below about 43%; also: 0% is about no effect
LmPK inh – blocks Leishmania mexicana pyruvate kinase activity; Q27686; purified LmPK, Kinase-Glo ATP luminescence, 1 h; Potency, µM (series often up to 57.5 µM), for the others: at the highest dose activity change, negative = inhibition, usual class: inhibitors; hit rate 0.37% among 290,000; AID 1721; also: potency is read from the fitted curve at half-maximal effect; % is scaled to controls: 0 for no effect and ±100 for the full control effect
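qHTS format; LmPK 0.1 nM; substrates PEP 0.5 mM and ADP 0.1 mM. One-hour room-temperature incubation, then coupled luciferase luminescence; 0.5 nM enzyme wells mark activation.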
CHX counter – affects cycloheximide protein synthesis inhibition readout, counter-screen; cell reporter, cycloheximide protein synthesis inhibition counterscreen; max response, %; hit rate 12% among 300,000; in the data active = max response mostly above about 13%, no sharp cut-off; inactive = mostly below about 14%; also: read at 38.3 µM for the half of the compounds with a filed dose; 0% is about no effect
Giardia FBPA inh – inhibitors of Giardia lamblia fructose-1,6-bisphosphate aldolase; A8B2U2; purified Giardia FBPA; Potency, µM (doses to about 59.6 µM), without a hit: top-dose activity, negative = inhibition, most hits filed as inhibitors; hit rate 0.71% among 290,000; AID 2451; also: potency is read from the fitted curve at half-maximal effect; % is scaled to controls: 0 for no effect and ±100 for the full control effect; nearly all actives have a fitted effect of over 55% in size
Target sequence (A8B2U2 whole entry, looked up): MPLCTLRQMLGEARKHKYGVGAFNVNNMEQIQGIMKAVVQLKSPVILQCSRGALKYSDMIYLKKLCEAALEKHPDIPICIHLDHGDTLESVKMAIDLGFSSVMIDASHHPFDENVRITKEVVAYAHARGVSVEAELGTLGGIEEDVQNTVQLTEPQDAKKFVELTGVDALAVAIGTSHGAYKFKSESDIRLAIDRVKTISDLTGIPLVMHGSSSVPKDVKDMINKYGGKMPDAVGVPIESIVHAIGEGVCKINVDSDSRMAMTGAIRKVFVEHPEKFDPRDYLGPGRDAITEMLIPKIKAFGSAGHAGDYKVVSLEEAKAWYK
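40 nM FBPA preincubated 10 min at RT with compound (up to 57.5 uM final), then substrate plus GAPDH/TPI/NAD/arsenate coupling and diaphorase/resazurin added. Fluorescence read after 20 min at RT, 525/598 nm.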
TbPYK inhibitor – inhibitors of Trypanosoma brucei pyruvate kinase; Potency, µM (highest dose often 76.8 µM), inactives show top-dose activity, negative = inhibition, usual class: inhibitors; Q57TT1; AID 624173; hit rate 0.12% among 410,000; TbPYK enzyme, Kinase-Glo Plus ATP luminescence, 45 min; also: potency is read from the fitted curve at half-maximal effect; % is scaled to controls: 0 for no effect and ±100 for the full control effect; nearly all actives have a fitted effect of over 50% in size
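Quantitative HTS: titrated library compounds versus trypanosomal pyruvate kinase in TEA buffer (pH 7.2) containing KCl, MgCl2, BSA and Tween-20. Reactions were initiated with ADP, 130 uM final. Kinase-Glo Plus luminescence was read after 45 min at RT.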
Numbers without * were called inactive; ? = inconclusive; . = not tested or not shown; + = active, no number; [ ] = remark or other dose. Unless noted, calls follow the shape of the dose curve; as a rule, active = well fitted curve in the direction sought with a large enough effect; inconclusive = small, poorly fitted or top-dose-only effect, or another doubt; inactive = no such curve, though single readings can be large; an effect the other way counts as inactive or inconclusive.

SMILES	RE007 growth inh	Shiga toxin inh	LmPK inh	CHX counter	Giardia FBPA inh	TbPYK inhibitor
CCCc1ccc2oc(C(=O)NCCc3cnn(C)c3)c(C)c2c1	-4%	104*	0%	34*	.	-13%
CC1CCC(NC(=O)C(=O)Nc2ccc3c(c2)OCO3)CC1 (centres undefined)	-9%	116*	-5%	57*	.	0%
CC(=O)Nc1ccc(N=Cc2ccc[nH]2)cc1	-4%	41	-6%	15	-16%	1%
O=C(O)c1cc(=O)c2cc(Cl)ccc2[nH]1	.	-6	.	9	1%	.
Nc1c(-c2ccc(Cl)cc2)cnn1-c1ccccc1	-12%	114*	-3%	37*	3%	3%
Clc1cccc(-c2cc3nc4c(c(N5CCN(c6cnccn6)CC5)n3n2)CCCC4)c1	-18%	37*	0%	38*	-4%	0%
Cn1cc(-c2nc3ccccc3[nH]2)c2ccccc21	-10%	87*	-11%	36*	-11%	4%
CC(=O)c1cccc(NC(=O)COC(=O)c2ccc3c(c2)OCO3)c1	2%	.	.	.	.	1%
O=[N+]([O-])c1cccc2ccc(/C=C/c3ccc(F)cc3)nc12	-21%	95*	-3%	131*	-11%	1%
COC(=O)CSC(C(=O)Nc1ccc(C)c(C)c1)c1ccccc1 (centres undefined)	5%	44*	-1%	19	-5%	1%
CCS(=O)(=O)NCCc1csc(-c2ccccc2)n1	-9%	71*	-7%	57*	7%	0%
COc1ccc(C(=O)O/N=C(\N)c2ccc(Br)cc2)cc1	-17%	82*	0%	62*	25%	-12%
CCOC(=O)C1CCN(C(=O)Nc2ccc(NC(=O)C3CCN(C(=O)OCC)CC3)cc2)CC1	15%	-15	-11%	-1	4%	-10%
CCCC(=O)Nc1sc2c(c1C#N)CCCCC2	-27%	47*	-2%	37*	2%	9%
Cc1nc(=O)c(-c2ccccc2)c(C)n1-c1cccc(C(=O)O)c1	-6%	-14	-4%	-8	-5%	4%
C(=C\c1nc(-c2ccccc2)no1)/c1ccccc1	3%	48*	-7%	30*	1%	1%
CC(C)Nc1nc(Cl)nc(Nc2ccccc2)n1	-3%	53*	2%	39*	16%	-1%
COc1ccccc1C1C(C(N)=O)=C(C)Nc2nc(SCc3ccccc3F)nn21 (centres undefined)	.	.	.	.	.	-2%
CCOc1ccc2nc(NC(=O)CSc3nc(-c4ccccc4)c(C#N)c(=O)[nH]3)sc2c1	1%	39*	11%	41*	?	1%
COc1cc(/C=C(/C#N)c2nc3ccccc3[nH]2)ccc1Oc1ncccc1[N+](=O)[O-]	-1%	24	0%	13*	-5%	-2%
CC(C)NC(=O)c1cc2c(s1)CCCC2	-15%	44*	-7%	18*	-13%	2%
O=C(NCCc1ccccc1)c1n[nH]c2ccccc12	-5%	145*	-1%	51*	-3%	9%
COc1ccc([C@H]2[C@H](C(=O)OC(C)(C)C)N3N=Cc4ccccc4C3C23C(=O)c2ccccc2C3=O)c(OC)c1 (some centres undefined)	13%	45*	-1%	18*	-29%	-8%
O=C1c2ccccc2C(=O)N1CSc1nnc(Nc2ccccc2)s1	-21%	18	2%	-4	0%	3%
Cc1ccccc1CNC(=O)Cn1ncn2nc(-c3cccs3)cc2c1=O	.	.	.	.	.	-14%
SMILES	RE007 growth inh	Shiga toxin inh	LmPK inh	CHX counter	Giardia FBPA inh	TbPYK inhibitor
C[C@@H](CCc1ccc(O)cc1)NCCc1ccc(O)c(O)c1	.	.	.	.	-26%	.
CCC(C)NS(=O)(=O)c1ccc(NC(=O)CNCc2cccs2)cc1 (centres undefined)	-4%	.	.	.	.	-4%
CCN(CC)C(=O)c1cccc2nc3ccccc3nc12	-11%	4	6%	-2	3%	2%
CN(c1ccc(C(=O)NCc2ccco2)cc1)S(C)(=O)=O	-13%	18	-4%	-2	6%	-1%
C=C1C(=O)OC2C[C@@]3(C)CCCC(=C)[C@@H]3CC12 (some centres undefined)	.	.	.	.	11%	.
COc1ccc(CCNCc2c(C(=O)O)c(C)n(Cc3ccccc3C)c2C)c(OC)c1	.	.	.	.	.	-14%
Cc1ccccc1-c1noc(-c2ccccc2OCC(=O)Nc2cccc([N+](=O)[O-])c2)n1	.	.	.	.	.	7%
Cc1c(Cl)cccc1N=C1NC(=O)CS1	-20%	.	.	.	.	-8%
c1ccc2c(c1)ncn2CCCOc1ccc2c(c1)CCC2	-25%	98*	7%	19*	0%	-7%
O=C1CSC(c2ccc(F)cc2)N1c1c(F)cccc1F (centres undefined)	0%	22	-7%	21*	5%	3%
Cc1c(CCNC(=O)c2c(F)cccc2F)sc2nc(-c3ccc(F)cc3)nn12	.	.	.	.	.	-3%
COc1ccc(Oc2ncc3nc(-c4cccc(C#N)c4)c(=O)n(C)c3n2)cc1	.	.	.	.	9%	.
Cn1cc(C=O)c(-c2ccc3c(c2)OCCCO3)n1	5%	83*	-6%	44*	-7%	0%
COc1cccc(-c2nnc(N)o2)c1	-6%	26	-1%	10*	4%	3%
COC(=O)c1cc(F)c(S(=O)(=O)N2CCN(S(=O)(=O)c3ccc4c(c3)OCCO4)CC2)cc1F	.	-5	.	-9	.	.
CCc1ccccc1NC(=O)CSc1ncccc1C(=O)O	.	.	.	.	.	0%
Oc1cccc(NC(=S)N=Nc2c(O)[nH]c3ccccc23)c1	-2%	62*	0%	42*	?	-4%
O=C(Cc1ccc(Cl)cc1)Nc1ccc(SC(F)F)cc1	.	13*	4%	45*	-6%	1%
O=C(NCCc1ccccc1)C1CCC(CNS(=O)(=O)c2ccc(F)cc2)CC1 (centres undefined)	6%	16	-5%	16*	.	-1%
O=c1oc(-c2ccc(Br)cc2)nc2ccccc12	-17%	.	-1%	26*	1%	-6%
CN1CCN(c2ncc3nc(-c4cn(C)c5ccccc45)c(=O)n(CCC#N)c3n2)CC1	.	.	.	.	-26%	.
CCCCCCC1(C)NC(=S)N(c2ccccc2)N1 (centres undefined)	7%	3	22%[11.5 µM]	7	-26%	-14%
COc1cc(C)ccc1OCCOc1ccccc1Cl	-15%	61*	0%	31*	-1%	0%
